Data published in paper PMC4336329 (PLoS ONE, 2015).
The campaign covered roughly 310,000 compounds. About 14,000 (4.5%) showed an effect of 50% or more. Effects have a minus sign here. The full list was thinned out, with strong results kept by preference.

Molecular target: human ether-à-go-go-related gene (hERG) potassium channel (human, UniProt Q12809)
Test: primary screen, population patch clamp on CHO cells stably expressing hERG; higher = less effect of the substance
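Note: peak tail current of the secondary pulse compared with the same well before compound.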

Sequence of human ether-à-go-go-related gene (hERG) potassium channel (Q12809 whole entry, looked up): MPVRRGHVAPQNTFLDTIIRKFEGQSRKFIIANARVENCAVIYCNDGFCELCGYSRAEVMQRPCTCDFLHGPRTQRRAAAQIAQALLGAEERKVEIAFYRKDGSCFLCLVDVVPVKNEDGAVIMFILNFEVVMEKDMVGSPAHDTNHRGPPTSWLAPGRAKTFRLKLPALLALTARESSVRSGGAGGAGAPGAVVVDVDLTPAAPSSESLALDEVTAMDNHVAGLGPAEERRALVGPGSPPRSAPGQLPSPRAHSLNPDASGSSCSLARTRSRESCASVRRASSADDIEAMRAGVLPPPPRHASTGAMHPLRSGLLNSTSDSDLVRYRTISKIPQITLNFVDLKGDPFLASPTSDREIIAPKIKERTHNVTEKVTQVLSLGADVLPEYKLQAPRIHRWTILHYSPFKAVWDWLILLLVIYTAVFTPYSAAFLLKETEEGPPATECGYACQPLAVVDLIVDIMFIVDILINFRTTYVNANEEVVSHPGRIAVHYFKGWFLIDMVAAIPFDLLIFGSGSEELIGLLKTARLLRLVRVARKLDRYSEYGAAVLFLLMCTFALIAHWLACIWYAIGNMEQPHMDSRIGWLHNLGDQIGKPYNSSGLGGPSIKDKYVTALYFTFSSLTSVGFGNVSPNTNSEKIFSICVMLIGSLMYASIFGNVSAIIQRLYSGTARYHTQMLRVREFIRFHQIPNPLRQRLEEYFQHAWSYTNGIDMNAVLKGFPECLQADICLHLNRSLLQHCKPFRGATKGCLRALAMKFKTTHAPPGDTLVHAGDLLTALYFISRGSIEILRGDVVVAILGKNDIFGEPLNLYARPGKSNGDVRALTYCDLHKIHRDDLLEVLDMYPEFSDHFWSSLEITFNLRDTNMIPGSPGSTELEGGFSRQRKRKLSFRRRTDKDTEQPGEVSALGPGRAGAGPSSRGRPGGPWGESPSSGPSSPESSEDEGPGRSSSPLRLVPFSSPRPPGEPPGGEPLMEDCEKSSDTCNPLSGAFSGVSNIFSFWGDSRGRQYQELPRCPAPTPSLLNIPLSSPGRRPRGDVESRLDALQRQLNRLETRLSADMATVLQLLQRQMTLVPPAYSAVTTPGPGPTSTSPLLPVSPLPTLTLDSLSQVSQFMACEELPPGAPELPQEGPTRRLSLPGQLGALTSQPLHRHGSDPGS

Row | Structure (SMILES) | hERG current change (%, negative = inhibition) at 10uM [%]
1 | Cc1ccc(C(=O)NNC(=O)c2cccc(S(=O)(=O)N3CCN(c4ccccc4)CC3)c2)cc1 | -25.4
2 | CC(C)(C)NS(=O)(=O)c1cccc(S(=O)(=O)c2cccc(S(=O)(=O)NC(C)(C)C)c2)c1 | -35.3
3 | COCCOC(=O)c1c(N)n(CCCN2CCOCC2)c2nc3ccccc3nc12 | -53.3
4 | CCOc1ccc(-c2c(C(=O)N/N=C(\C)c3cccs3)nnn2-c2nonc2N)cc1 | 12.9
5 | COc1ccc(S(=O)(=O)N2CCCOC2CNC(=O)C(=O)NCCCn2ccnc2)cc1 (stereo not drawn) | -3.17
6 | Cc1cc(C)n(-c2nc(NCCCO)c3c4c(sc3n2)CCCC4)n1 | -17.9
7 | N/C(=N\N=C\c1ccnc2ccccc12)SC1CC(=O)N(c2ccc(Br)cc2)C1=O (stereo not drawn) | 0.637
8 | CN(CC(=O)Nc1ccccc1Br)C(=O)C1CCN(C(=O)c2ccc(Cl)cc2)CC1 | -50.1
9 | O=C(CSc1nnc(-c2ccccc2Br)o1)Nc1nncs1 | -57.9
10 | COc1cccc(CNC(=O)C(C)n2nc(C)n3c(cc4occc43)c2=O)c1 (stereo not drawn) | 7.17
11 | Cc1cc(C(=O)CSc2nnc(-c3ccc(F)cc3)o2)c(C)n1CC1CCCO1 (stereo not drawn) | -7.13
12 | CCOC(=O)Cc1csc(NC(=O)c2sc3nc4cc(C)ccc4cc3c2N)n1 | -6.55
13 | CCOC(=O)C1CCCN(Cc2ccc(OC)cc2OC)C1 (stereo not drawn) | -52.7
14 | O=C(c1ccc2c(c1)OCO2)C1CCCN(Cc2ccc(OC(F)F)cc2)C1 (stereo not drawn) | -85.7
15 | CCCCCn1c(N2CCC(Cc3ccccc3)CC2)nc2c1c(=O)[nH]c(=O)n2C | -11
16 | CC1(C(=O)NCCCNc2ncc(C(F)(F)F)cc2Cl)C=CCN1C(=O)c1ccccc1 (stereo not drawn) | -56.4
17 | CC(C)Cn1c(SCC(=O)N(C)C2CCS(=O)(=O)C2)nc2cc(Cl)ccc2c1=O (stereo not drawn) | -31.5
18 | C=CCc1ccccc1OCC(O)CN1CCN(C(=O)OCC)CC1.Cl (stereo not drawn) | -11.3
19 | CCCc1cc(=O)[nH]c(SCC(=O)c2cc(C)n(CC(F)(F)F)c2C)n1 | 7.55
20 | Cc1nc2c(-c3ccccc3)c(C)nn2c(C)c1CCC(=O)NC(C)CCc1ccco1 (stereo not drawn) | -66.6
21 | O=C(Cc1ccccc1)NC1CCN(C(=O)c2ccc([N+](=O)[O-])cc2)CC1 | -47.7
22 | CCOC(=O)COc1ccc(N)cc1CC(NC(C)=O)(C(=O)OCC)C(=O)OCC | -72.7
23 | COc1cc(C(=O)Nc2nc3ccccc3[nH]2)ccc1OC(F)F | 18

Row | Structure (SMILES) | hERG current change (%, negative = inhibition) at 10uM [%]
24 | O=C(CC1Sc2ccccc2NC1=O)OCc1cc(=O)oc2cc(O)ccc12 (stereo not drawn) | -51.7
25 | O=C(C[n+]1cc(-c2ccc(Cl)cc2)n2c1CCCCC2)c1ccccc1.[Br-] | -12.5
26 | O=C(O)/C=C/c1cn(Cc2ccccc2)nc1-c1cccnc1 | 12
27 | CCn1nc(C)c(/C=N/NC(=O)c2nc3nc(C)cc(C)n3n2)c1C | 14.1
28 | CCOC(=O)N1CCN(c2ccc(O)cc2)CC1 | 15.6
29 | CCOC(=O)Cn1c(=O)oc2cc(S(=O)(=O)N3CCCc4ccccc43)ccc21 | -26.9
30 | Cc1nn(-c2ccccc2)c(C)c1NC(=O)COc1ccc([N+](=O)[O-])cc1 | -69.4
31 | CCN(CC)c1ccc(CNc2nc3ccccc3n2C(C)C)cc1 | 1.88
32 | CCn1c(=N)c(S(=O)(=O)c2ccc(F)cc2)cc2c(=O)n3ccccc3nc21 | -10.5
33 | Cc1ccsc1/C=N/NC(=O)CN1CCN(S(=O)(=O)c2ccc(Br)cc2)CC1 | -41.7
34 | CN1CCN(c2ccc(S(=O)(=O)N3CCCCC3)cc2NC(=O)c2ccc(C#N)cc2)CC1 | -41.7
35 | CCN(CC)c1ccc(S(=O)(=O)N2CCCCC2)cc1NC(=O)C1CCC1 | -15.3
36 | CCOC(=O)/C(C#N)=C/c1ccc(N2CCCCC2)cc1 | -60.9
37 | O=C(CCC(=O)N1CCN(c2ccc(F)cc2)CC1)c1ccc(Cl)cc1 | -55.8
38 | Cc1cc(OCC(=O)NCc2ccccn2)c2c(C)cc(=O)oc2c1 | -7.15
39 | CCN(CC)CCN(Cc1cc2ccc(C)c(C)c2[nH]c1=O)C(=S)NCc1ccco1 | -51.4
40 | COc1cccc(-c2nc(CS(=O)(=O)CC(=O)Nc3cc(F)ccc3F)c(C)o2)c1 | 8.16
41 | CCC(=O)Nc1c2c(nn1-c1ccc(OC)cc1)CS(=O)C2 (stereo not drawn) | 9.94
42 | CCOc1cccc(CN(CC)CC2CCCN(CCc3cccc(OC)c3)C2)c1O (stereo not drawn) | -66.7
43 | CSc1ccc(/C=C/C(=O)c2ccc(NC(=O)Cc3ccccc3)cc2)cc1 | -4.59
44 | CCCCNC(=O)Cn1cnc([N+](=O)[O-])n1 | 10.8
45 | CN(CC(O)COc1ccc(OCC(O)CN(C)C2CCCCC2)cc1)C1CCCCC1 (stereo not drawn) | 8.06
46 | CCC(C)NC(=O)CSc1ccc(S(=O)(=O)N2CCN(Cc3ccccc3)CC2)cn1 (stereo not drawn) | -16.6

Row | Structure (SMILES) | hERG current change (%, negative = inhibition) at 10uM [%]
47 | Cc1[nH]n(-c2ccccc2)c(=O)c1C=NCc1ccco1 | -10.7
48 | CCCNC(=O)COC(=O)c1cccnc1Nc1ccccc1F | -9.21
49 | COc1ccc(OCC(=O)N2CCN(S(=O)(=O)c3ccc(Cl)cc3)CC2)cc1 | -22.9
50 | Cc1oc2c(c1C(=O)N1CCOCC1)C(=O)c1ccccc1C2=O | 5.25
51 | COc1ccc(NC(=O)CS(=O)(=O)c2cn(CC(=O)N(C(C)C)C(C)C)c3ccccc23)c(OC)c1 | -19.3
52 | Cc1ccc(C(=O)Nc2nnc(S(=O)(=O)N3CCC(C)CC3)s2)cc1 | 21.8
53 | CCOc1cc2c(cc1OC)C(NC(=O)C(F)(F)F)CC2=O (stereo not drawn) | -0.243
54 | O=C(COc1cc(Cl)c(Cl)cc1Cl)NCCN1CCOCC1 | -7.1
55 | Cc1ccc2c(c1)nnn2C1CCN(C(=O)c2ccccc2F)CC1 | -18.1
56 | Cc1nnc(-c2ccc(N3CCCCCC3)c([N+](=O)[O-])c2)o1 | -4.52
57 | Cc1ccc(CNC(=O)c2ccc(N3CCC4(CC3)CC(c3ccccc3)=NO4)c(NC(=O)c3cccc(C)c3)c2)cc1 | -6.37
58 | Cc1cc(NC(=O)CSCC(=O)N2CCN(c3cccc(C(F)(F)F)c3)CC2)no1 | -11.3
59 | O=[N+]([O-])c1ccc(O)c(/C=N/n2c(-c3ccccc3)n[nH]c2=S)c1 | 17.9
60 | CCCCSCCCNC(=S)Nc1ccccc1C | 5.08
61 | O=C(N/N=C\c1ccc(CNS(=O)(=O)c2ccccc2)o1)C(=O)Nc1ccc(F)cc1 | -22.3
62 | O=C(C1CCCN(Cc2ccc3c(c2)OCO3)C1)N1CCCC1.O=C(O)C(=O)O (stereo not drawn) | 9.26
63 | COc1ccc(OCC(=O)N2CC3(C)CC2CC(C)(C)C3)cc1 (stereo not drawn) | -21.2
64 | CN(CC(=O)Nc1ccccc1Br)C(=O)CCc1nc2ccccc2c(=O)[nH]1 | -15.8
65 | Cc1nnc(NC(=O)c2ccc(S(=O)(=O)N3CC(C)CC(C)C3)cc2)o1 (stereo not drawn) | 5.33
66 | CC(C)CC(=O)N1CCN(C(=O)c2cccc(F)c2)CC1 | 0.0457
67 | CCOc1ccc2ccccc2c1/C=N/NC(=O)c1c(C)cc(C)[nH]c1=O | 0.637
68 | CCC1CCCCN1CCCNC(=O)CS(=O)Cc1nc(-c2ccc(OC)c(OC)c2)oc1C (stereo not drawn) | 5.21
69 | COC(=O)c1sc(N)c(C(=O)OC)c1CSc1nnc(-c2ccccc2Cl)n1C | -24.5

Row | Structure (SMILES) | hERG current change (%, negative = inhibition) at 10uM [%]
70 | CC[N+](CC)(CC(=O)Nc1c(C)cccc1C)Cc1ccccc1.O=C([O-])c1ccccc1 | 14.7
71 | CC(O)C(=O)O.COc1ccc(CN(CC(O)COc2cccc3[nH]cc(C)c23)C(C)(C)C)cc1 (stereo not drawn) | -60.6
72 | CN(C)c1nc(N2CCN(c3ccccc3)CC2)c(C#N)c(=O)o1 | -16.9
73 | Oc1ccc(C2=Nn3c(nnc3-c3ccco3)SC2)cc1O | 0.591
74 | COc1ccc(-n2nc(C(=O)NCC(=O)NCCCN3CCOCC3)c3ccccc3c2=O)cc1Cl | -12.6
75 | CC1(C)C2C/C(=N\O)C(C)(/[N+]([O-])=C/c3cccc([N+](=O)[O-])c3)CC21 (stereo not drawn) | -10.7
76 | COc1cc(C(C)=O)ccc1OC(=O)c1cc2cccc(OC)c2oc1=O | 2.53
77 | O=C(NCc1ccco1)c1cc([N+](=O)[O-])ccc1N1CCOCC1 | -25.4
78 | COc1cccc(CN(C(=O)c2cccc(OC)c2)C2CCS(=O)(=O)C2)c1 (stereo not drawn) | -7.02
79 | O=C(O)C(=O)O.c1ccc(CNC2=NCCCC2)cc1 | 1.76
80 | COC(=O)C1=C(C(=O)OC)[C@@H]2N(C)c3ccccc3[C@@]23C[C@@H](C(=O)OC)N=C3N1 | -2.81
81 | CCN(CC(=O)NCc1ccc(F)cc1)CC(=O)Nc1cc(S(=O)(=O)N(C)C)ccc1C | -75.6
82 | CCOC(=O)Cc1nnc(NC(=O)c2ncn[nH]2)s1 | -9.4
83 | COc1ccc(OC)c(S(=O)(=O)NC(N)=NCCc2ccccc2OC)c1 | 9.89
84 | CCN(CC)CCCN=Cc1c(O)n(Cc2ccc(F)cc2)c(=O)[nH]c1=O | -33.7
85 | CCC(C(=O)c1ccc(O)cc1)c1ccccc1 (stereo not drawn) | -5.56
86 | COc1ccc(C(=O)C2CCCN(C(=O)c3cccc(Cn4cccn4)c3)C2)cc1F (stereo not drawn) | -14.5
87 | Cc1nc(N2CCC(C(N)=O)CC2)c2c(-c3cccs3)csc2n1 | -0.812
88 | COc1cc(COCC(O)CN2CCN(CCN3C(=O)c4cccc5cccc(c45)C3=O)CC2)cc(OC)c1OC.Cl (stereo not drawn) | -62
89 | Cc1nnn(C23CC4CC(CC(C4)C2)C3)n1 | 7.98
90 | O=C(NCCN1CCOCC1)c1csc2c1CCCCC2 | 5.21
